This note sets out measurements from PubChem BioAssay (EPA / NIEHS).

Values joined by “and” are separate entries in the source; they are usually repeats but may differ in a detail not shown here. Equal entries are not always repeated. The source holds several records for some structures; these can differ, active in one and inactive in another. Active and inactive are the calls of the source. How the source made its calls: active means hit-call score of the fitted dose curve at least 0.9, where 1 is the maximum; inactive means score below 0.9.

Assay [1] is described as follows: APR_HepG2_CellLoss_72hr: Apredica 72-hour HepG2 Assay for Cell Loss (AID 2282915). As to conditions: high-content imaging. The method in brief: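 Cell number comes from Hoechst 33342-labelled nuclei, imaged at 20x after 3.7% formaldehyde fixation. Dosing was 0.39–200 uM, ten concentrations in duplicate, 0.5% DMSO final, for 72 h. Bidirectional fit relative to DMSO baseline.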

A short description of assay [2]: APR_HepG2_P-H2AX_72hr: Apredica 72-hour HepG2 Assay for H2AX Phosphorylation (AID 2282916).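 Further: phospho-histone H2A.x immunostain intensity per cell marking DNA damage.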 As to conditions: imaging, actives raise or lower the signal. In short, it runs like this: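 HepG2 human liver cells were exposed for 72 hr to compounds at 0.39–200 uM (10 concentrations, duplicate per plate) in 0.5% v/v DMSO. Fixed, permeabilized cells were immunolabeled for phospho-histone H2A.x with Hoechst 33342 and imaged by HCS fluorescence; bidirectional fit versus DMSO.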

Assay [3] is described as follows: APR_HepG2_MitoMembPot_72hr: Apredica 72-hour HepG2 Assay for Mitochondrial Membrane Potential (AID 2282917). Conditions: imaging, actives raise or lower the signal. The method in brief: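 Membrane potential read by MitoTracker Red CMXRos (250 nM, 30 min, pre-fixation) fluorescence imaging of HepG2 after 72 hr exposure. Ten concentrations, 0.39–200 uM, duplicate wells, 0.5% DMSO; fitted in both directions against DMSO baseline.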

Assay [4] in a line: APR_HepG2_MitoticArrest_72hr: Apredica 72-hour HepG2 Assay for Mitotic Arrest (AID 2282918). As to conditions: high-content imaging, actives raise or lower the signal. In short, it runs like this:
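Read-out is phospho-histone H3 immunofluorescence with Hoechst nuclear segmentation, imaged at 20x. Human HepG2 liver cells received ten concentrations (0.39–200 uM, final DMSO 0.5% v/v) for 72 hr before fixation. Gain or loss of signal was fitted relative to DMSO.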

Assay [5] in a line: APR_HepG2_MicrotubuleCSK_72hr: Apredica 72-hour HepG2 Assay for Microtubule CSK Stabilty (AID 2282919). As to conditions: HepG2 microtubule cytoskeleton, high-content imaging, actives raise or lower the signal. In short, it runs like this:
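Read-out is tubulin fluorescence intensity from high-content imaging of HepG2 cells, with nuclei identified by Hoechst 33342. Treatment lasts 72 h at 0.39–200 uM, and curves are fitted bidirectionally against the DMSO negative control.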

Assay [6] can be described thus: APR_HepG2_P-H2AX_24hr: Apredica 24-hour HepG2 Assay for H2AX Phosphorylation (AID 2282920). As to conditions: high-content imaging, actives raise or lower the signal. The method in brief: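 HepG2, 24 hr, cpd 0.39–200 uM (10 conc, duplicate), DMSO 0.5% v/v final. Fix 3.7% formaldehyde, Triton X-100 permeabilize, anti-phospho-H2A.x 1:200 + Hoechst 2 ug/mL. Imaged, bidirectional fit vs DMSO.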

Assay [7] in a line: APR_HepG2_StressKinase_24hr: Apredica 24-hour HepG2 Assay for Stress Kinase (AID 2282922). Conditions: HepG2 stress kinase (phospho-c-Jun) imaging, actives raise or lower the signal. The method in brief:
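HepG2, 24 hr dosing, 0.39–200 uM in duplicate, 0.5% DMSO; formaldehyde fix (3.7%), 0.5% Triton X-100; anti-phospho-c-Jun + Cy3 secondary, Hoechst counterstain; ArrayScan imaging; bidirectional curve fit vs DMSO baseline.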

Assay [8] is described as follows: APR_HepG2_p53Act_72hr: Apredica 72-hour HepG2 Assay for p53 Activation (AID 2282923).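 Further: average cellular p53 protein immunofluorescence intensity in HepG2 cells.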 As to conditions: high-content imaging, actives raise or lower the signal. The method in brief: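 Cells were dosed for 72 hr with compounds at 0.39–200 uM in duplicate (final DMSO 0.5% v/v), then fixed in 3.7% formaldehyde, permeabilized with Triton X-100 and immunostained for p53 (Cy5) with Hoechst 33342 nuclear counterstain.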

A short description of assay [9]: APR_HepG2_NuclearSize_72hr: Apredica 72-hour HepG2 Assay for Nuclear Size (AID 2282925). Conditions: high-content imaging, actives raise or lower the signal. The method in brief:
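HepG2; cpd 0.39–200 uM, 10 conc, duplicate; 72 h; DMSO 0.5% v/v; fix 3.7% formaldehyde 30 min RT; Triton permeabilization; Hoechst 2 ug/mL; HCS imaging 20x; nuclear diameter; gain/loss fit vs DMSO.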

The nature of assay [10]: ATG_CRE_CIS: Attagene CIS-FACTORIAL HepG2 Assay for human cAMP Responsive Element (CRE) binding protein 3 (AID 2282926). As to conditions: HepG2 CRE cis-reporter, Attagene multiplexed mRNA; actives raise or lower the signal. In short, it runs like this: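 Human liver HepG2, transient MRTU transfection, 24 h compound exposure. Total RNA → oligo(dT) RT → PCR → 6-FAM primer extension → HpaI cut → CE. Activity called both directions vs DMSO.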

Assay [11] has as its target CCAAT/enhancer-binding protein beta (Homo sapiens) (UniProt P17676). In words: ATG_C_EBP_CIS: Attagene CIS-FACTORIAL HepG2 Assay for human CCAAT/Enhancer Binding Protein (C/EBP) beta (AID 2282927). Conditions: HepG2 Attagene cis-factorial transcription factor reporter; actives raise or lower the signal. The method in brief: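 Changes in reporter mRNA, rather than exogenous chimeric receptor activity, reflect native C/EBP signalling in transfected HepG2 cells dosed for 24 h; transcripts are detected by RT-PCR and capillary electrophoresis.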

A short description of assay [12]: ATG_CMV_CIS: Attagene CIS-FACTORIAL HepG2 Assay for human CMV (Internal Marker) (AID 2282928).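 Further: endpoint acts as a background internal control marker rather than a target.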 Conditions: HepG2 CMV promoter reporter, transcription factor profiling; actives raise or lower the signal. In short, it runs like this:
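HepG2 cells transiently transfected with multiple cis-regulated reporter units; 24 h compound exposure. Reporter mRNA quantified by RT-PCR, 6-FAM primer-extension labeling, HpaI digestion and capillary electrophoresis; bidirectional fitting against DMSO baseline.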

Assay [13] can be described thus: ATG_DR4_LXR_CIS: Attagene CIS-FACTORIAL HepG2 Assay for human Liver X Receptor (LXR), DR4 submotif (AID 2282929). As to conditions: HepG2 Attagene DR4 cis-reporter, mRNA transcription; actives raise or lower the signal. The method in brief: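 Endogenous factor activity at a DR4 cis-element is read as reporter mRNA in transiently transfected HepG2 cells. Exposure lasts 24 h; transcripts are amplified, fluorescently labelled and sized by capillary electrophoresis, with DMSO as baseline.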

In assay [14] the target is Aryl hydrocarbon receptor (Homo sapiens) (UniProt P35869). In words: ATG_Ahr_CIS: Attagene CIS-FACTORIAL HepG2 Assay for human Aryl Hydrocarbon Receptor (Ahr) (AID 2282930). As to conditions: HepG2 AhR cis-factorial reporter transcription; actives raise or lower the signal. In short, it runs like this: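 HepG2, transient MRTU (cis) transfection, 24 h exposure. RNA → cDNA → PCR → 6-FAM primer extension → HpaI 2 h 37 C → CE. Fit: bidirectional, DMSO baseline.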
Sequence of Aryl hydrocarbon receptor (Homo sapiens) (P35869 whole entry, looked up): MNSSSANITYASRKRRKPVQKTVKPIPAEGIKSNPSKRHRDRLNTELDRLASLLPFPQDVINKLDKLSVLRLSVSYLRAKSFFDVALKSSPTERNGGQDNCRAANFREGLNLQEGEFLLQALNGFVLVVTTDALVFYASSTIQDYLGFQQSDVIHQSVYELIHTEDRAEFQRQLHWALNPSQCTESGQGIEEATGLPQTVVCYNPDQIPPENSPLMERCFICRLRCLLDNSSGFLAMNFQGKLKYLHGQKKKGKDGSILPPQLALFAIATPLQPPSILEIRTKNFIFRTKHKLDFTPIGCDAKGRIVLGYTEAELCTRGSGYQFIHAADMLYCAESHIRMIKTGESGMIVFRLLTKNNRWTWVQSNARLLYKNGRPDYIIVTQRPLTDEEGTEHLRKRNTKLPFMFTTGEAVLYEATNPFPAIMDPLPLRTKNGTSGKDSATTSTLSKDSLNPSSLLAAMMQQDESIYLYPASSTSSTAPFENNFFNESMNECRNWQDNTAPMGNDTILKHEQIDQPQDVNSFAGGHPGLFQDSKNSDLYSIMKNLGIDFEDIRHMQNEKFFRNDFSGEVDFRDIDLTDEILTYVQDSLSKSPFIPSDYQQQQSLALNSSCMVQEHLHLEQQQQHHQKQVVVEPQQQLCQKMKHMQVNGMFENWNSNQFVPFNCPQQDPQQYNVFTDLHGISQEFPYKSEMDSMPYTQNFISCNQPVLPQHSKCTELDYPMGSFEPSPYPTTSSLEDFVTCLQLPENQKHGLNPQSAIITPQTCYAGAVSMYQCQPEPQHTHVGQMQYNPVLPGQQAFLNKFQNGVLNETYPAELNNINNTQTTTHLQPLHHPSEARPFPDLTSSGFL

A short description of assay [15]: ATG_AP_1_CIS: Attagene CIS-FACTORIAL HepG2 Assay for human Activator Protein 1 (AP-1) (AID 2282931). Conditions: HepG2 Attagene cis-factorial AP-1 reporter mRNA; actives raise or lower the signal. The method in brief: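 Fluorescence of labelled PCR fragments separated by capillary electrophoresis gives reporter mRNA levels. HepG2 with transfected cis-regulated reporter units, 24 h exposure; DMSO serves as baseline for bidirectional curve fits.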

The nature of assay [16]: ATG_AP_2_CIS: Attagene CIS-FACTORIAL HepG2 Assay for human Activator Protein 2 (AP-2) (AID 2282932). As to conditions: HepG2 AP-2 cis-reporter, Attagene transcription factor profiling; actives raise or lower the signal. The method in brief:
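Step one: transient transfection of HepG2 with reporter transcription units. Step two: 24 h chemical exposure. Step three: RNA extraction, RT-PCR, labelled fragment analysis by capillary electrophoresis; DMSO serves as baseline.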

Assay [17] is described as follows: ATG_BRE_CIS: Attagene CIS-FACTORIAL HepG2 Assay for human Bone Morphogenetic Protein (BMP) Response Element (BRE) (AID 2282933). As to conditions: HepG2 BMP response element reporter, Attagene transcription factor profiling; actives raise or lower the signal. In short, it runs like this: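 Read-out: reporter mRNA induction quantified by RT-PCR and capillary electrophoresis after 24 h chemical exposure of transfected HepG2 cells. Endogenous factor activity on the BMP response element; gain or loss fitted against DMSO baseline.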

Assay [18] has as its target Retinoic acid receptor alpha (Homo sapiens) (UniProt P10276). In words: ATG_DR5_RAR_CIS: Attagene CIS-FACTORIAL HepG2 Assay for human Retinoic Acid Receptor Alpha (RARE), DR5 submotif (AID 2282934).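 On AC50: reporter responds to endogenous RAR alpha beta and gamma in HepG2 not RARA alone.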 As to conditions: HepG2 Attagene cis-factorial RARE DR5 reporter, mRNA; actives raise or lower the signal. The method in brief: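 HepG2, transient cis-reporter transfection, 24 h exposure. mRNA readout: RT-PCR, FAM label, HpaI cut, capillary electrophoresis. DMSO baseline, gain/loss fitting.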

A short description of assay [19]: APR_HepG2_StressKinase_72hr: Apredica 72-hour HepG2 Assay for Stress Kinase (AID 2282921). Conditions: HepG2 stress kinase (phospho-c-Jun) imaging, actives raise or lower the signal. In short, it runs like this: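 Cells were exposed for 72 h to ten concentrations (0.39–200 uM, duplicate) at 0.5% v/v DMSO final, then fixed with 3.7% formaldehyde, permeabilized and immunostained for phospho-c-Jun (Cy3 secondary) with Hoechst nuclear counterstain.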

A short description of assay [20]: APR_HepG2_MitoMass_72hr: Apredica 72-hour HepG2 Assay for Mitochondrial Mass (AID 2282924).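 Further: MitoTracker Red CMXRos stain intensity per cell imaged as mitochondrial mass.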 As to conditions: high-content imaging, actives raise or lower the signal. In short, it runs like this:
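HepG2, 72 hr cmpd, 10 conc 0.39–200 uM in dup, DMSO 0.5% v/v. MitoTracker Red CMXRos 250 nM 30 min pre-fix; formaldehyde 3.7% fix 30 min RT. HCS imaging, gain/loss fit vs DMSO.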

As usually defined, the AC50 is the concentration giving half of the maximal activity seen.

Sequence of Retinoic acid receptor alpha (Homo sapiens) (P10276 whole entry, looked up): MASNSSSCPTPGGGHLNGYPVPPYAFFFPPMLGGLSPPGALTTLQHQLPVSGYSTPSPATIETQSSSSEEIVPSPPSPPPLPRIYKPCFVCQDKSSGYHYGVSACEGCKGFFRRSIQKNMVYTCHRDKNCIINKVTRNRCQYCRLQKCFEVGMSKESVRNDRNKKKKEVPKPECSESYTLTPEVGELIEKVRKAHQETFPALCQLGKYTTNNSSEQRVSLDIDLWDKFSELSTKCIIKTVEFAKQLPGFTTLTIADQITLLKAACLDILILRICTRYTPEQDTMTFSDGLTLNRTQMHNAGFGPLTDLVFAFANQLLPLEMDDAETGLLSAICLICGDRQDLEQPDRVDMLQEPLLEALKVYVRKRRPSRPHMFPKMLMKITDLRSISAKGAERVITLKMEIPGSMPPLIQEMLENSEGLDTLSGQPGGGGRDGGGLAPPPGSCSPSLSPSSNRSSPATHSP
Sequence of CCAAT/enhancer-binding protein beta (Homo sapiens) (P17676 whole entry, looked up): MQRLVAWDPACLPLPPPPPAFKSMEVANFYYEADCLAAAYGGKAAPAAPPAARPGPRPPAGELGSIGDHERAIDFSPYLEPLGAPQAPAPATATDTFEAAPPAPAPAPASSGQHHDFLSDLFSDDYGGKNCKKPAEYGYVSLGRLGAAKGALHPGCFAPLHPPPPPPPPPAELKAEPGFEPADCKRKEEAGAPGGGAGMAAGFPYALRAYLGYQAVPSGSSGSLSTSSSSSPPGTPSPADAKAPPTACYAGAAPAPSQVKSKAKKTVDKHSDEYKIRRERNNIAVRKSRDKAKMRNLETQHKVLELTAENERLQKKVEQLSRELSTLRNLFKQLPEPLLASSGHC

`COc1nc(NC(C)C)nc(NC(C)C)n1`: the molecule was called inactive in assay [1], in assay [2], in assay [3], in assay [4], in [5] and in assay [6]. The result in [7], in assay [8], in assay [9], in assay [10], in [11] and in [12] was inactive. Also, the call in [13], in assay [14], in [15], in assay [16], in [17] and in assay [18] was inactive.

`CC(Oc1ccc(Cl)cc1Cl)C(=O)O` (centres undefined): the call in assay [1], in assay [2], in [3], in [5], in assay [6] and in [19] was inactive. Moreover, the molecule was classed as inactive in assay [7], in [8], in [9], in assay [10], in assay [11] and in [12]. Moreover, the molecule was called inactive in [13], in [14], in assay [15], in assay [16], in assay [17] and in assay [18].

Turning to `CCON=C(CC)C1=C(O)CC(c2c(C)cc(C)cc2C)CC1=O` (centres undefined), the molecule was called inactive in assay [2], in [3], in [4], in assay [5], in [6] and in [19]. In addition, the call in assay [7], in assay [8], in [20], in assay [9], in assay [10] and in assay [11] was inactive. The outcome in assay [12], in assay [13], in assay [14], in assay [15], in assay [16] and in [17] was inactive. Besides, in [18], the molecule was called inactive.

For the molecule `CCCCC(CC)COC(=O)c1ccccc1C(=O)OCC(CC)CCCC` (centres undefined), the molecule was classed as inactive in assay [1], in [2], in assay [3], in [5], in assay [6] and in assay [7]. Besides, the molecule was called inactive in [8], in assay [20], in [9], in assay [10], in [11] and in assay [12]. Further, the molecule was classed as inactive in [13], in assay [14], in [15], in [16], in [17] and in assay [18].

Consider `N#CC(CCc1ccc(Cl)cc1)(Cn1cncn1)c1ccccc1` (centres undefined), for which the molecule was classed as inactive in [2], in assay [3], in assay [4], in assay [5], in assay [19] and in assay [7]. The call in [8], in [9], in assay [10], in assay [11], in assay [12] and in [13] was inactive. In addition, the molecule was called inactive in assay [14], in [16] and in [18]. Besides, the AC50 in [6] was 111 µM (active); in assay [15], 26.7 µM (active).

As to `CCCCNC(=O)OCC#CI`, the AC50 in assay [1] is 1.45 µM (active) and 7.9 µM (active); in assay [5], 18 µM (active); in assay [10] it was 29.7 µM (active); in assay [11] it was 25.3 µM (active); in assay [12], 67.7 µM (active); in assay [13], 180 µM (active). For the same molecule, the AC50 is 181 µM (active) in assay [15], 60.7 µM (active) in assay [16] and 26.7 µM (active) in assay [18]. The result in assay [2], in assay [3], in assay [5], in assay [6], in assay [7] and in [8] was inactive. Further, the call in assay [9], in assay [10], in assay [11], in assay [12], in [13] and in [14] was inactive. In addition, the result in assay [15], in [16] and in assay [18] was inactive.
